Active and inactive are the calls of the source. No rule for the calls is given here.
Molecular target: L-lactate dehydrogenase (Plasmodium falciparum (isolate CDC / Honduras)) (UniProt Q27743)
Assay: PfLDH activity inhibition – cell lysate, 3D7 strain, counter-screen for P. falciparum growth inhibition project (AID 2304);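 also: 0% = vehicle and 100% = reference inhibitor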
Conditions: P. falciparum 3D7 crude extract, LDH APAD/NBT absorbance; at 2 µM; active compounds read high

L-lactate dehydrogenase (Plasmodium falciparum (isolate CDC / Honduras)), sequence (Q27743 whole entry, looked up): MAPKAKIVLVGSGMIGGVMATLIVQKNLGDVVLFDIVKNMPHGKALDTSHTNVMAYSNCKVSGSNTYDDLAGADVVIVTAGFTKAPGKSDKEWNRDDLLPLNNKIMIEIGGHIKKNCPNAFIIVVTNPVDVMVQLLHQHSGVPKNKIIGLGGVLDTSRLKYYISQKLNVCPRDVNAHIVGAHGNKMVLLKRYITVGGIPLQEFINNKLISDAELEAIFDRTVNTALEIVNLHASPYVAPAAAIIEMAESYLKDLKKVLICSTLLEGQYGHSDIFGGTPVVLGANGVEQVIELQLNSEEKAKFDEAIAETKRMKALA

SMILES	inhibition
CCCc1cc(OC)c(CC2c3cccc(O)c3CCN2C)cc1OC (centres undefined)	0% (inactive)
CCC1CCCCN1S(=O)(=O)c1ccc(OC)c(N2CCN(C(=O)C(Cl)(Cl)Cl)CC2)c1 (centres undefined)	5% (inactive)
Cc1cnc(Nc2cccc(CCN3CCOCC3)c2)nc1NC(C)C	1% (inactive)

Tested on: not listed separately
Assay: inhibition of 3D7 malaria parasite growth – strain 3D7 (AID 2306);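 also: 0% = DMSO wells and 100% = chloroquine plus artemisinin control wells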
Conditions: P. falciparum 3D7 erythrocytic growth, LDH absorbance, 72 h; at 2 µM; active compounds read high

SMILES	growth inhibition
CCc1nc2c(cnn2CC)c(NC2CCOCC2)c1CNC(=O)c1ccoc1C	97% (active)
CCOC(=O)c1cc(C(=O)NCCCCN2CCC(c3ccc(CC)cc3OCC)CC2)ccc1-c1ccc(C(F)(F)F)cc1	99% (active)
Cn1cnc2c(SCc3ccc(OCc4ccccc4)cc3)ncnc21	95% (active)
COc1ccc(/C=C/C(=O)Nc2ccc(-c3ccncc3)cc2)cc1CCCN(C)C	102% (active)
C/C=C/COc1ccc2ccccc2c1CNCCCCCCCCNCc1c(OC/C=C/C)ccc2ccccc12	87% (active)
N=c1c(C(=O)NCc2ccccc2)cc2c(=O)n3ccccc3nc2n1CCc1ccccc1	99% (active)
CCOc1ccc2nc(C)cc(NN=Cc3cccc(F)c3)c2c1	100% (active)
Nc1nc2ncn(COC(COCc3ccccc3)COCc3ccccc3)c2c(=O)[nH]1 (tested in a mixture with another compound)	86% (active)
N#Cc1cccc(NC(=O)c2cccc(S(=O)(=O)NC3CCN(CC4CCCCC4)C3)c2)c1 (centres undefined)	101% (active)
O=C(COc1ccccc1)N(Cc1ccc(-c2ccc(CNC3Cc4ccccc4C3)cc2)cc1)C1CCNCC1	100% (active)
Cc1ccccc1CNc1noc(-c2sccc2Br)n1	99% (active)
CCOC(=O)[C@H](Cc1cc([N+](=O)[O-])c(Oc2ccc(OC)c(Cc3ccc(OC)c(C(C)C)c3)c2)c([N+](=O)[O-])c1)NC(=O)C(F)(F)F	94% (active)
CCC1N=C(N)N=C(N)N1OCc1ccc(Cl)c(Cl)c1 (centres undefined)	93% (active)
CC(C)(C)c1ccccc1OCCCON1C(N)=NC(N)=NC1(C)C	95% (active)
COc1ccccc1-c1cccc2c(NC(=O)Nc3ccc4nccc(N5CCN(C)CC5)c4c3)ccnc12	94% (active)
CC(C)(C)c1ccc2nccc(Nc3cccc(O)c3)c2c1	99% (active)
CCc1cn2c3c(cc(C(=O)N[C@@H](Cc4cccc(Cl)c4)[C@H](O)CNC4CCOCC4)cc13)N(C)S(=O)(=O)CC2	98% (active)
CC[C@H](C)CNC(=O)c1ccnc(-c2ccc(CN3CCC(N4CCCC4)CC3)cc2)c1	99% (active)

SMILES	growth inhibition
Cc1cccc(Nc2nc(C)cc(N3CCCN(CC4CCCCC4)CC3)n2)c1	83% (active)
CCCCN1CCN(c2cc(NS(=O)(=O)c3cccc(C(=O)Nc4ccc(C(F)(F)F)cc4)c3)ccc2OC)CC1	99% (active)
CCC1(CC)N=C(N)N=C(N)N1OCc1ccc(Cl)c(Cl)c1	94% (active)
CNC(=O)C(C)N(c1ccc(Cl)cc1)c1nc(C(C)(C)C)cs1 (centres undefined)	99% (active)
CCC[C@@H]([C@@H](CC(C)C)C(=O)N[C@@H](CCCCNC(=O)c1ccccn1)C(=O)Nc1nccs1)N(O)C=O	101% (active)
CCN=C1NC2=C(CC(C(C)(C)C)CC2)C2(CCC(C(C)(C)C)CC2)S1 (centres undefined)	99% (active)
C[C@@H]1CN(c2ncc(-c3ccc(CNC4Cc5ccccc5C4)cc3)cn2)C[C@H](C)N1	85% (active)
O=C(NCc1ccc(Cl)c(Cl)c1)c1cccc(C2CCCN(Cc3ccc4nc[nH]c4c3)C2)c1 (centres undefined)	95% (active)
Cc1ccc2c(Cl)c(C(=O)N3CC(C)OC(C)C3)sc2c1 (centres undefined)	100% (active)
COc1cccc(Nc2nc(N)c3ccccc3n2)c1	88% (active)
Cc1c(CCNC(=O)CCCN2CC(C)CC(C)C2)c2ccccc2n1C (centres undefined)	87% (active)
COc1ccc2nccc([C@@H](O)CN3CCC(NC(=O)c4nc(Cl)c(Cl)c(N)c4Cl)CC3)c2c1	87% (active)
O=C(c1cc(C(=O)NC2CCCCC2)c(=O)n(C2CCCCC2)c1)c1cc(F)ccc1O	99% (active)
O=C(Nc1cccc(CN2CCN(Cc3cccc(O)c3)CC2)c1)c1cc2ccccc2s1	86% (active)
CC(C)C[C@H](NC(=O)c1cc2ccccc2s1)C(=O)N[C@H]1CCN(Cc2ccc(OCCCN(C)C)c(Cl)c2)C1	100% (active)
O=C(CCOc1ccccc1)NCC1CCCO1 (centres undefined)	92% (active)
COc1ccccc1Nc1nc(C)cc(NCc2ccc(-n3ccnc3)cc2)n1	90% (active)
O=C(N[C@@H](CC1CCCCC1)C(=O)NCCN1CCCCC1)c1ccc(O)c(-c2ccc(Cl)c(Cl)c2)c1	97% (active)
